Screen size: about 48,000 compounds; about 13,000 (27%) showed an effect of 50% or more. The list shows a part of the results.

The experiment concerns Wolbachia pipientis. Kind of experiment: Anti-Wolbachia Cell-Based Screen. The format is functional. Details: scale not given: in the data most compounds retested in dose-response had high values. As to conditions: 5 µM.
With `Cc1cnc(C(=O)N2C[C@@H]3[C@@H](C2)OCC(=O)N3CC2CCCC2)cn1`, the “Percent Effect” value stood at 9.694%.

For the compound `CNC(=O)[C@@H]1C[C@H]2CN(Cc3ccc(C)o3)C[C@H]2N1C(C)=O`, the “Percent Effect” value was found to be 14.16%.

With `CC(=O)c1cc(CC(=O)NCc2ccc(CN(C)C)cc2)cs1`, the “Percent Effect” value is -9.398%.

On to `Cn1cnnc1-c1cncc(NCc2cccc3c2OCO3)c1`, for which the “Percent Effect” value is reported as -7.225%.

`COc1ncc(C(=O)N2CCCC3(C=Cc4ccccc4O3)CC2)cn1` (stereo unspecified): the “Percent Effect” value is recorded as 1.868%.

Regarding `CC(C)NC1CCc2c(ccc(=O)n2CCN(C)C)C1.O=C(O)C(F)(F)F.O=C(O)C(F)(F)F` (stereo unspecified), the “Percent Effect” value is 8.884%.

For the compound `O=C(CCCOc1ccccc1)N1CCCC1Cn1cccn1` (stereo unspecified), the “Percent Effect” value is 116.1%.

For the compound `O=C(O)C(F)(F)F.O=C1COC2(CCN(c3cccc(F)c3)CC2)CN1Cc1ccccn1`, the “Percent Effect” value is given as -8.645%.

`Cn1cc(CCNC(=O)NCc2nnc3n2CCC3)cn1`: the “Percent Effect” value was -8.052%.

For the compound `CC(C)c1cc(NCC2(Cn3cccn3)CC2)nc(N)n1`, the “Percent Effect” value was 7.043%.

Regarding `OCc1ccc(N2CCN(c3ncccn3)CC2)c(F)c1`, the “Percent Effect” value is listed as 10.85%.

Consider `c1cnc(N2CCc3onc(CN4CCCC4)c3C2)cn1`, for which the “Percent Effect” value was determined as 88.59%.

For `CCc1cc(NCCNc2ccncc2C)n2nc(C)c(C)c2n1`, the “Percent Effect” value came out at 11.08%.

Turning to `COc1ccccc1N1CC(NC(=O)Cn2cc(C)nn2)CC1=O` (stereo unspecified), the “Percent Effect” value is recorded as 83.28%.

Take `Cc1ccsc1[C@@H]1CCN(C(=O)CCc2n[nH]c(C)c2C)C[C@H]1O`: the “Percent Effect” value was 6.25%.

For `N#Cc1cccc(S(=O)(=O)NC(=O)COc2ccc3c(c2)CCC3)c1`, the “Percent Effect” value is on record as -8.201%.

Regarding `Cc1ccccc1N1CCCN(C(=O)CN2C(=O)OC[C@@H]2C(C)C)CC1`, the “Percent Effect” value is listed as 17.78%.

For the compound `CNC(=O)[C@H]1C[C@H]2OCC[C@H]2N(Cc2cccc3ccccc23)C1.O=C(O)C(F)(F)F`, the “Percent Effect” value was 25.43%.

`CC(=O)c1cccc(-c2c[nH]c(C)n2)c1`: the “Percent Effect” value stood at -8.634%.

With `CC(C1CCN(Cc2ccc(N(C)C)nc2)CC1)N(C)C` (stereo unspecified), the “Percent Effect” value is given as 14.62%.

For `COCCN(C(=O)c1ccsc1)c1ccc(C#N)cc1`, the “Percent Effect” value is -12.97%.

For `CSc1ccc(-c2nc(CN3CCC(NC(C)=O)C3)c(C)o2)cc1` (stereo unspecified), the “Percent Effect” value was found to be -8.203%.

Regarding `CC(C)OC(=O)N1CCC(Nc2ncc(Br)cn2)CC1`, the “Percent Effect” value turned out to be -1.588%.

On to `O=C(CN1C(=O)CCNC1=O)N1CCOC(c2ccc(F)cc2)C1` (stereo unspecified), for which the “Percent Effect” value is listed as 13.31%.

Consider `COCCN1CCCC1(C)c1nc(C)cc(N)n1` (stereo unspecified), for which the “Percent Effect” value worked out at 125.2%.

In the case of `COc1cccc(-c2noc(-c3ccc(NCC(C)C)nc3)n2)c1OC`, the “Percent Effect” value was -21.63%.

Take `Cc1cccc(C)c1NC(=O)c1cccc(N(C)S(C)(=O)=O)c1C`: the “Percent Effect” value came out at 108.1%.

Consider `NC(=O)C1CCN(C(=O)Cc2cnc(-c3c(Cl)cccc3Cl)s2)CC1`, for which the “Percent Effect” value was 112.4%.

In the case of `CCN1CC[C@]2(CN(Cc3nccs3)C[C@H]2c2ccccc2)C1=O.O=C(O)C(F)(F)F`, the “Percent Effect” value was determined as -7.222%.

Turning to `Cc1noc([C@@]23CCO[C@@H]2CCN(C(=O)c2cc(C)[nH]c2C)C3)n1`, the “Percent Effect” value was 12.25%.

In the case of `Cc1cc(C)n(C2CN(CC(O)Cn3cccn3)C2)n1` (stereo unspecified), the “Percent Effect” value is reported as -3.488%.

Consider `COc1ccc(CN2CCC3(CC(Nc4ccncn4)C3)C2)c(OC)c1` (stereo unspecified), for which the “Percent Effect” value is recorded as 2.421%.

As to `CNS(=O)(=O)c1cccc(S(=O)(=O)Nc2ncc(C)s2)c1`, the “Percent Effect” value is reported as 2.588%.

As to `CC(NC(=O)CCCOc1ccccc1)c1nnc2n1CCCCC2` (stereo unspecified), the “Percent Effect” value is listed as -1.101%.

As to `Cc1cccc2nc(CN3CCCC(C)C3)cc(=O)n12` (stereo unspecified), the “Percent Effect” value is on record as 12.06%.

For `Cc1noc(C)c1C(=O)N(C)C(C)c1ccncc1` (stereo unspecified), the “Percent Effect” value was determined as -19.42%.

Consider `Cc1nc2ccccn2c1CN1C[C@@H](CN(C)CCO)[C@@H](CO)C1`, for which the “Percent Effect” value was -4.106%.

For the compound `CCOC1CCCN(C(=O)Nc2cnn(CC(F)F)c2)C1` (stereo unspecified), the “Percent Effect” value was 6.944%.

For `COc1cc(CN2CCC3(CC(Nc4ccncn4)C3)C2)cc(OC)c1` (stereo unspecified), the “Percent Effect” value is recorded as 125.9%.

Turning to `NS(=O)(=O)CCNC(=O)C1(c2ccc(Br)cc2)CC1`, the “Percent Effect” value came to -1.628%.

`COc1ccc(CN(CC2CCCO2)C(=O)CN2CCCCC2=O)cc1` (stereo unspecified): the “Percent Effect” value was 3.552%.

In the case of `COC(=O)N1CC(C)=C(C)CN1C(=O)Nc1ccc(Cl)c(Cl)c1`, the “Percent Effect” value came to 93.89%.

Consider `O=C(c1coc(-c2ccccc2)n1)N1CCS(=O)(=O)CC1`, for which the “Percent Effect” value is -26.15%.

In the case of `O=C(Cc1ccc(F)cc1Cl)N1CC[C@H](CO)[C@@H](O)C1`, the “Percent Effect” value is given as 3.077%.

For `CCc1noc(C)c1C(=O)NCc1ccccn1`, the “Percent Effect” value was -15.45%.

With `Cc1ccc2[nH]c(=O)cc(C(=O)NCCCn3nccc3C3CC3)c2c1`, the “Percent Effect” value is given as -8.543%.

Turning to `CN(CC1CC1)C(=O)c1cc2c(c(S(N)(=O)=O)c1)CCC2`, the “Percent Effect” value is listed as -0.6394%.

As for `COCC(=O)N1CCO[C@H]2[C@H](OCc3cccnc3)CC[C@@H]21.O=C(O)C(F)(F)F`, the “Percent Effect” value is listed as -4.337%.

`COC(=O)c1ccc(N2CCN(C(=O)c3cnn(C)c3)C(C)C2)cc1` (stereo unspecified): the “Percent Effect” value amounted to 5.538%.

`CC(=O)Nc1nc(CN2CCOC(Cn3cncn3)C2)cs1` (stereo unspecified): the “Percent Effect” value amounted to 64.84%.

As for `CNC(=O)C1(c2cnccn2)CCCN1C(=O)c1ccc(OC)cc1` (stereo unspecified), the “Percent Effect” value is 106.6%.

`Cc1cc(C(=O)N[C@@H]2CCNC[C@H]2O)ccc1Cl`: the “Percent Effect” value was determined as -15.13%.

Regarding `C[C@@H]1CN(C(=O)C2(Cn3cccn3)CC2)CC[C@@]1(O)C1CCOCC1`, the “Percent Effect” value is recorded as 103.7%.

Take `c1ccc2[nH]c(C3CCN(Cc4nnc(C5CC5)o4)CC3)nc2c1`: the “Percent Effect” value is recorded as -0.6702%.

As for `Cc1nc(CN(C)C2CCN(CCc3cccs3)C2)no1` (stereo unspecified), the “Percent Effect” value is listed as 100.8%.

Turning to `O=C(O)C(F)(F)F.O=C(O)C(F)(F)F.O=C(c1c[nH]cn1)N1CCCn2c(CN3CCCCC3)nnc2C1`, the “Percent Effect” value came out at 0.5876%.

For `Br.Cc1cc(C)c(N(CC(O)CNCc2ccccc2)S(C)(=O)=O)c(C)c1` (stereo unspecified), the “Percent Effect” value came out at 104.6%.

For `Cc1nccnc1N1CCC(Cc2ccccc2Cl)(C(=O)O)CC1`, the “Percent Effect” value is given as 4.229%.

`CNC(=O)[C@H]1C[C@@H]2CN(C(=O)c3ccc(C)o3)C[C@@H]2N1S(C)(=O)=O`: the “Percent Effect” value was 94.93%.

For the compound `Cc1ccc(N2CC3(COCCN(Cc4cccnc4)C3)OCC2=O)s1.O=C(O)C(F)(F)F.O=C(O)C(F)(F)F` (stereo unspecified), the “Percent Effect” value was 6.598%.

`Cc1cnc(CN(C)C2CCN(CCc3cnn(C)c3)C2)o1` (stereo unspecified): the “Percent Effect” value is given as -1.466%.

Take `Cl.c1cnc2c(c1)cc([C@H]1CCCO1)n2CCN1CCCCC1`: the “Percent Effect” value was -14.33%.

With `CCc1ncc2c(n1)CN(Cc1nnc(C)o1)CC2`, the “Percent Effect” value is given as 12.23%.

Consider `CCc1nnc(CN2CCCC2Cn2cc(C)cn2)o1` (stereo unspecified), for which the “Percent Effect” value is on record as 107.1%.

In the case of `O=C(NCC1CCS(=O)(=O)C1)c1ccc2cccc(Cl)c2n1` (stereo unspecified), the “Percent Effect” value amounted to -11.54%.

Take `O=C(NCc1ccc(CN2CCCC2)cc1)NCc1ccon1`: the “Percent Effect” value is given as -9.348%.

Regarding `O=C(c1ccnnc1)N1CC2(CCN(c3ncccn3)C2)C1`, the “Percent Effect” value is given as -3.842%.

For `Cc1nc(C)n(C2CCCN(C(=O)c3cc(C(N)=O)cs3)C2)n1` (stereo unspecified), the “Percent Effect” value came out at 0.8263%.

As to `CC(C)NC(=O)N1CCc2c(CNc3ncccn3)cncc2C1.Cl`, the “Percent Effect” value is listed as -8.609%.

With `CC(C)OCCN(Cc1cccc(O)c1)C1CCC(O)CC1` (stereo unspecified), the “Percent Effect” value is reported as -9.741%.

As to `COCc1nc2n(n1)CCCC2Nc1nc(C2CC2)ns1` (stereo unspecified), the “Percent Effect” value amounted to -6.792%.

For the compound `CC(C)(C)OC(=O)N1CCCc2ccc(NCc3ncc[nH]3)cc21`, the “Percent Effect” value is 1.363%.

On to `Cc1cc(C)n(C2CCN(Cc3c(-c4cc(C)on4)nn(C)c3Cl)C2)n1` (stereo unspecified), for which the “Percent Effect” value was 0.03188%.

Take `CCn1ccnc1S(=O)(=O)Cc1ccc(C(N)=O)cc1`: the “Percent Effect” value is -8.81%.

`Cc1nc(N)c2ccc(C3CCCCN3)nc2n1.Cl` (stereo unspecified): the “Percent Effect” value turned out to be 107.4%.

For the compound `CC1COc2ccccc2N1C(=O)c1ccc(=O)n(C)c1` (stereo unspecified), the “Percent Effect” value came to -18.38%.

With `COCCNC(=O)C1(CCCc2cccnc2)CCCN1C` (stereo unspecified), the “Percent Effect” value was 112.4%.

For the compound `O=C(c1ccc2c(c1)[nH]c(=O)n2C1CCCC1)N1CCC1`, the “Percent Effect” value was found to be -5.446%.

Turning to `COc1cccc(-c2noc3c2CN(c2ncnc4c2CCC4)CC3)c1`, the “Percent Effect” value amounted to -1.898%.

Take `Cc1ccc(CN(Cc2cc(=O)n3cccc(C)c3n2)C(C)C)o1`: the “Percent Effect” value is on record as 2.311%.

For the compound `CCCC(=O)NC1CCc2c(ccc(=O)n2Cc2csc(C)n2)C1.O=C(O)C(F)(F)F` (stereo unspecified), the “Percent Effect” value amounted to 92.99%.

Take `COc1ccccc1OCC(=O)NS(=O)(=O)c1ccc(Cl)s1`: the “Percent Effect” value turned out to be 123.5%.

In the case of `Cc1ccc(CN(Cc2nc3c(cnn3C)c(=O)[nH]2)C2CC2)o1`, the “Percent Effect” value worked out at 96.47%.

With `O=C(O)C(F)(F)F.O=C(c1ccccn1)N1CCCC2(CCN(c3ccsc3)C2=O)C1` (stereo unspecified), the “Percent Effect” value is 9.828%.

Take `Cc1cc(CN2CCN(C(=O)Nc3cccnc3)CC2)on1`: the “Percent Effect” value is recorded as -15.13%.

With `Cc1[nH]ncc1C(C)NCc1ccc(F)cc1` (stereo unspecified), the “Percent Effect” value is -5.411%.

On to `Cc1noc(C)c1C(=O)N1CCC2(CC(N(C)c3ccncn3)C2)C1` (stereo unspecified), for which the “Percent Effect” value was found to be 121.5%.

Turning to `O=C(CN1CCCC1)N1CCCC1c1nc(O)cc(-c2ccccn2)n1` (stereo unspecified), the “Percent Effect” value came out at 91.97%.

Take `Cn1cc(C(=O)N2CCC(c3nccn3Cc3ccncc3)CC2)cn1`: the “Percent Effect” value is given as -25.63%.

In the case of `CCN(Cc1ccc2c(c1)OCO2)C(=O)c1ccc(C)[nH]c1=O`, the “Percent Effect” value was -8.548%.

For `CCc1noc(CC)c1CNC(=O)Nc1ccc2[nH]nnc2c1`, the “Percent Effect” value is given as 5.627%.

As to `Cc1oc(CNC(=O)Cc2cccc(OC(F)F)c2)cc1C(=O)O`, the “Percent Effect” value is given as 1.075%.

On to `Cn1cc(CN2CCCC3(CCN(C(=O)c4ccoc4)C3)C2)cn1` (stereo unspecified), for which the “Percent Effect” value is -4.278%.

In the case of `CN1CC(=O)N(c2ccccc2)CC12CCN(C(=O)c1cnccn1)C2.O=C(O)C(F)(F)F` (stereo unspecified), the “Percent Effect” value was 102.5%.

In the case of `CCc1ccc(NC(=O)CCN2CC(n3nc(C)cc3C)C2)cc1`, the “Percent Effect” value is reported as 87.75%.

In the case of `COCCn1ccc2c(NC(=O)c3n[nH]c4c3CCCC4)cccc21`, the “Percent Effect” value is listed as 111.2%.

The values are drawn from ChEMBL document CHEMBL3988442, “University of Dundee, Small-Polar-MMV Screening Library” (2021).
